# Assay outcomes from PubChem BioAssay.
# Compounds with a hit are over-represented: about 11% of the library has one in this group of screens.
# HEK cytotox: Cytotoxic Profiling in HEK 293 Cell Line of Diverse Libraries Using Quantitative High-Throughput Screening | Potency, µM (series often up to 115 µM), without a hit: at the top dose activity change, negative = cytotoxicity, hits mostly inhibitors | hit rate 6.6% among 94,000 | HEK 293 viability, ATP luminescence (CellTiter-Glo), 48-72 h; also: nearly all actives have a fitted effect of over 60% in size
#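 qHTS cytotoxicity; HEK 293, 250 cells/well; compound pinned; 48 or 72 hr, 37 degree Celsius, 5% CO2, 95% humidity; CellTiter-Glo, 10 min RT; luminescence (ATP).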
# hNpr1 antagonist: Natriuretic polypeptide receptor (hNpr1) antagonism - Primary qHTS | Atrial natriuretic peptide receptor 1 (Homo sapiens), P16066 | HEK293 hNpr1 GloSensor cGMP, ANP-stimulated luminescence | Potency, µM (top dose mostly 46.3 µM), for inactives: at the top dose activity change, negative = inhibition, usual class: inhibitors | hit rate 1.6% among 76,000; calls by dose curve; also: nearly all actives have a fitted effect of over 60% in size
#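 Compound pre-incubated 30 min at room temperature on GloSensor-loaded HEK293 cells stably carrying hNpr1 and the pGS-40F cGMP biosensor. Stimulation uses hNppA at 0.1 nM final; luminescence is taken at baseline and 20 min post-agonist.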
# Luciferase inh: Firefly luciferase inhibition profiling of diverse chemical library using quantitative high-throughput screening; Luciferin 4-monooxygenase (Photinus pyralis), P08659; purified P. pyralis luciferase, luminescence, biochemical; Potency, µM (highest dose often 115 µM), usual class: inhibitors; hit rate 2.5% among 76,000; also: nearly all actives have a fitted effect of over 65% in size
# Target sequence (P08659 whole entry, looked up): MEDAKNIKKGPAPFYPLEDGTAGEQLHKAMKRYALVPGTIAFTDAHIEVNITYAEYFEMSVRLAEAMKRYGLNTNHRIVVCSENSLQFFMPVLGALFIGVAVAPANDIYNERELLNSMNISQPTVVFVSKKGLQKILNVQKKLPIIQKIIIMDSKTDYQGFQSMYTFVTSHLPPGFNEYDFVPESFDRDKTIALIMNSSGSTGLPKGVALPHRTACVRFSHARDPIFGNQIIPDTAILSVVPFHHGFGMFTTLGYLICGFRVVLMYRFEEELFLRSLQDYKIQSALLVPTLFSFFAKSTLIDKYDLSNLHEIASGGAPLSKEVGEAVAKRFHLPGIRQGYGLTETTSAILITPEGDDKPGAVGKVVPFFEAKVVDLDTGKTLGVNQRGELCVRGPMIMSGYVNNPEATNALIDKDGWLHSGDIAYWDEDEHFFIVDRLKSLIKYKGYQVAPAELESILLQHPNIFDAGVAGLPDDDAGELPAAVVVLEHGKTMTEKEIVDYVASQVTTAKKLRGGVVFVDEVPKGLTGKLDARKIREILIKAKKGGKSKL
#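 Luminescence read by CCD imaging after purified firefly luciferase (10nM final) was added to substrate buffer holding 10uM D-luciferin and 10uM ATP, pH 7.5, pre-dosed with compound.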
# 3T3 cytotox: Cytotoxic Profiling in NIH 3T3 Cell Line of Diverse Libraries Using Quantitative High-Throughput Screening; NIH 3T3 viability, CellTiter-Glo ATP luminescence, 48-72 h; Potency, µM (top dose mostly 96.7 µM), inactives show at the highest dose activity change, negative = cytotoxicity, most hits filed as inhibitors; hit rate 4.3% among 94,000; AID 1345082, 2018; also: nearly all actives have a fitted effect of over 55% in size
#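 Viability of NIH 3T3 cells after 48 or 72 hr compound treatment at 37 °C was assessed by CellTiter-Glo, with luminescence imaged following a 10 min room-temperature step.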
# Active calls of the source: *; i = inactive; ? = inconclusive; nt = no result shown; ! = not confirmed by another sample; [ ] = another dose, or the depositor's remark. Unless noted, calls follow the shape of the dose curve; as a rule, active = well fitted curve in the direction sought with a large enough effect; inconclusive = small, poorly fitted or top-dose-only effect, or another doubt; inactive = no such curve, though single readings can be large; an effect the other way counts as inactive or inconclusive. % is scaled to controls: 0 for no effect and ±100 for the full control effect; potency is read from the fitted curve at half-maximal effect.
SMILES,HEK cytotox,hNpr1 antagonist,Luciferase inh,3T3 cytotox
CCn1cc(-c2ccc(C)cc2)cc1C(=O)N1CCCN(C)CC1,79µM*,-10%,i,?
CC1Oc2ccc(NC(=O)C3CCCC3)cc2CN(Cc2ccc(F)cc2)C1=O (stereo not drawn),?,-22%,i,25µM*
CN(C)C(=O)c1ccnc(-c2nnc3ccc(NC4CCCCC4)nn23)c1,1%[172 µM],4%[70.6 µM],i,?
Cc1nn(-c2ccccc2)c2c1C(C)N(C1CCCN(C(=O)c3ccccc3Cl)C1)C2=O (stereo not drawn),40µM*,nt,nt,?
COc1ccc(CN2C(=O)[C@@H]3C[C@@H](CN3Cc3ccccc3Cl)Oc3ccccc32)cc1,40µM*,-12%,i,45µM*
O=c1[nH]c(CC2CC2)nc2c1CCN(CC1(O)CCCNC1)C2 (stereo not drawn),i,1%,i,i
O=C(Nc1ccc2c(N3CCCC3)ncnc2c1)c1ccccc1Cl,?,0%,?,25µM*
COCCO[C@H]1C(=O)N(C2CCN(C(=O)c3ccco3)CC2)[C@H]1c1ccncc1,-5%,10%,i,-24%
O=c1c2nc(NCc3ccccc3)ccc2ncn1Cc1ccccn1,?,5%[70.6 µM],i,79µM*
COc1ccc(CC(=O)NCCNC(=O)c2ccc(-c3cccc(OC)c3)cc2)cc1,?,nt,nt,-20%
c1ccc(-c2cn3c(n2)CO[C@@H](CNCC2CCCCC2)C3)cc1,100µM*,-2%[70.6 µM],i,100µM*
COc1cccc(-c2cc3c(=O)n(CC(O)c4ccccc4)ccn3n2)c1 (stereo not drawn),35µM*,-30%,3.5µM*,-29%
Cc1cc(Cl)ccc1-n1nc(C)c([C@@H]2C=C[C@@H](NC(=O)CCCC(=O)O)C2)c1C,0%[172 µM],-2%[70.6 µM],?,-7%[174 µM]
O=C1CC2(CCN(Cc3cccs3)CC2)Oc2cc(Cl)ccc21,?,0%,16µM*!,?
CCc1ccc(C(=O)NC2CCN(c3cc(-c4ccc(F)cc4)[nH]n3)C2)cc1 (stereo not drawn),?,-15%,i,?
CC(=O)N1CCN(c2nc3c(s2)CC(C(=O)Nc2cc(Cl)ccc2F)CC3)CC1 (stereo not drawn),40µM*,-22%,i,?
Cc1cc(NC(=O)CN2C(=O)NC(c3ccccc3Cl)C3=C2COC3=O)ccc1Br (stereo not drawn),45µM*,-22%,?,40µM*
Cc1cc(C)cc(NC(=O)c2cc(-c3ccc[nH]3)n[nH]2)c1,?,-3%,20µM*,?
CC1(C)C[C@H](NCC2CCCCC2)[C@@]2(CCC(=O)NC3CC3)CC[C@](C)(O)C[C@@H]12,-1%[172 µM],3%[70.6 µM],i,0%[174 µM]
Cc1cc(=O)n(CC(=O)Nc2ccc3c(c2)OCO3)c(N2CCc3ccccc3C2)n1,?,3%,i,?
CC1=C[C@@H](CN2CCC[C@H]2CO)[C@H](C(C)C)C[C@H]1Cc1nnc(-c2cncn2C)o1,?,1%[70.6 µM],i,100µM*
O=C(NCc1cccc(C(F)(F)F)c1)C1CCN(c2ccnc3ccnn23)CC1,35µM*,nt,nt,?
O=C(Nc1cccc(Cl)c1)c1ccc2nnc(-c3ccc(Cl)cc3)n2c1,40µM*,nt,nt,45µM*
Cc1cnc(CCNC(=O)c2cccc(C#N)c2)n1C1CC1,-15%,1%,i,4%
CC1(C(=O)Nc2ccc(C(N)=O)cc2)CCCc2cnc(Nc3ccccc3)nc21 (stereo not drawn),?,-10%[70.6 µM],i,?
SMILES,HEK cytotox,hNpr1 antagonist,Luciferase inh,3T3 cytotox
CCN1c2cc(C(=O)Nc3ccc(Cl)c(F)c3)ccc2C(=O)N2CCCCC21 (stereo not drawn),35µM*,-14%,i,?
CCc1noc(-c2cn(C3CCN(C(=O)c4ccccc4)C3)nn2)n1 (stereo not drawn),-5%,2%,i,-13%
COc1ccc(-c2nc(-c3ccccc3)nc3c2CN(C(=O)C2CCCC2)CC3)cc1,35µM*,5%,i,?
CC(C)(Oc1nn(CCN2CCOCC2)c2ccccc12)C(=O)NCCc1ccccc1,?,-12%[70.6 µM],i,-17%[138 µM]
Cc1ccc(-c2cc(N3CCC(CNC(=O)c4cccc(N(C)C)c4)CC3)n[nH]2)cc1,?,-20%,?,?
O=C1NCCCCCCN(Cc2cccc(F)c2)[C@H]2CCC[C@@H]12,79µM*,-15%,i,?
COc1ccc(C(=O)N2CCOCC3(CN(Cc4ccc(F)c(Cl)c4)C3)C2)cc1OC,?,1%,i,-29%
O=C(NC1CCN(c2cc(-c3ccc(Cl)cc3)[nH]n2)C1)c1ccc(Br)o1 (stereo not drawn),35µM*,-28%,i,?
Cc1ccc2c(n1)N(C)[C@H](CO)CCN(Cc1ccc(C(C)C)cc1)C2,63µM*,-16%[70.6 µM],i,?
O=C(c1cccc(Cl)c1)N1CCC(c2nn(-c3ccc(F)cc3)c(=O)[nH]2)CC1,1%,9%,i,?
O=C(NCc1cccc(F)c1)C1CCCN(Cc2cccc(-c3ccc(F)cc3F)c2)C1 (stereo not drawn),45µM*,nt,nt,35µM*
Cc1ccccc1-c1cnc2[nH]cc(CC(=O)NC3CCOCC3)c2c1,?,-17%[70.6 µM],i,?
Cc1cccc(OCCc2noc(C3CN(S(=O)(=O)c4ccccc4)C3)n2)c1,?,-15%,i,?
O=C(NCCCN1CCCc2ccccc21)c1ccc(N2CC3CC(C2)[C@H]2CCCC(=O)N2C3)nc1 (stereo partly drawn),?,-7%,i,-15%
COc1ccc(C(CC(=O)N2CCC(Cc3ccccc3)CC2)c2c[nH]c3ccccc23)cc1OC (stereo not drawn),?,-17%,i,?
CC#CCn1cc2c3c(cccc31)[C@H](CC(C)C)N[C@H](C(=O)NCc1cccs1)C2,71µM*,-15%[70.6 µM],i,?
CC1=C[C@@H](CN(C)CCc2ccccn2)[C@H](C(C)C)C[C@H]1Cc1nnc(-c2ccncc2)o1,79µM*,1%,i,?
c1ccc(Nc2cc3c(cn2)CN(Cc2cccs2)CCN3)cc1,50µM*,-19%[70.6 µM],?,50µM*
CN1CC(=O)N(c2cccnc2)Cc2c1ncnc2N1CCC(c2ccccc2)CC1,?,-4%,i,?
CCOCCNC(=O)c1c(C)noc1-c1ccc(OC)cc1,-3%,2%,i,-5%
C=CCn1cc2c3c(cccc31)[C@H](CC(C)C)N[C@H](C(=O)NCCN1CCOCC1)C2,89µM*,-1%[70.6 µM],i,?
O=C(NCc1ccccc1F)c1nc2cccnc2n(Cc2ccccc2)c1=O,79µM*,nt,nt,?
Cc1cc(C(F)(F)F)n(CC(C)CNC(=O)c2cn(CCN)nn2)n1 (stereo not drawn),?,9%,i,-29%
